The record followed here is PubChem BioAssay (Tox21).

Results filed as inconclusive are left out. A call without a number means that no potency is given here. Values without a mark were called inactive. Active and inactive are the calls of the source. Calls come from the whole dose curve; as a rule, active = well fitted activation curve with a large enough effect in the repeat runs; inconclusive = weak or mixed curves; inactive = flat fitted curve, though single readings scatter.

The assay in a line: A CellTox Green Cytotoxicity Assay to monitor cytotoxicity in HEK293 cells - 16 hour (AID 1224888). Note: nearly all actives have a fitted effect of over 35% in size. The settings on record: CellTox Green fluorescence; series mostly up to 76.8 µM. From the text: National Center for Advancing Translational Sciences [NCATS]
NIH Chemical Genomics Center [NCGC]
U.S. Environmental Protection Agency [EPA]
National Institutes of Environmental Health Sciences [NIEHS]
National Toxicology Program [NTP]
Cell-based models are critical for drug discovery. Determining the natural cytotoxic effects resulting from test compounds is an essential research activity. A CellTox Green Cytotoxicity Assay to monitor cytotoxicity in real time of continues cell culture during 40 hours of the compound treatment was used to screen Tox21 10K library compounds in Hek293 cells. CellTox Green Cytotoxicity Assay is a nonlytic, homogeneous, biofluorescent method to measure cytotoxicity in cell culture after experimental manipulation. The assay system uses a proprietary asymmetric cyanine dye that is excluded from viable cells but preferentially stains the dead cell's DNA. […] Viable cells produce no appreciable increases in fluorescence. Therefore, the fluorescence signal produced by the binding interaction with dead cell DNA is proportional to cytotoxicity.
The mixture of Hek293 cell suspension and reagents were dispensed at 600cells/6 ul/well in 1536-well tissue culture treated black solid bottom plates using a Multidrop dispenser. After the assay plates were incubated at a 37 C/5% CO2 incubator for 5 hours, 23 nL of compounds dissolved in DMSO, positive and negative controls was transferred to the assay plate by a pintool work station. The plates were incubated at 37 C for 40 hours. The fluorescence intensity were measured at 0h, 8h, 16h, 24h, 32h and 40h time points using ViewLux plate reader during compound treatment.
For `CC(C)(C)C1CCCCC1=O` (stereo not given), the Potency result is “inactive”.
The same measure, in the same setting: for `CC1(C)C(=O)N(Cl)C(=O)N1Br` the value was “inactive”; for `Cc1ccc(C(C)C)cc1O`, “inactive”; for `CCCC(CCC)(C(=O)OCC)C(=O)OCC`, “inactive”.
On the same count and under the same terms, the same measure for `CCCS(=O)c1ccc2nc(NC(=O)OC)[nH]c2c1` (stereo not given): “inactive”.
Still for that read-out and setting: for `Cc1cc2nc(N)sc2cc1C` the value was “inactive”; for `Cc1c[nH]c(=S)[nH]c1=O`, “inactive”.
In the case of `CC(=O)OC1C2(C)CCC(C2)C1(C)C` (stereo not given), the Potency entry was “inactive”.
On the same count and under the same terms, for `CCCOCCC` the value was “inactive”.
As to `CN(C)Cc1ccccc1`, the Potency entry was “inactive”.
Turning to `CCN(CC)CC1CCCCN1CC(=O)N1c2ccccc2C(=O)Nc2cccnc21` (stereo not given), the Potency entry was “inactive”.
On the same count and under the same terms, for `FC(F)(F)c1ccccc1` the value was “inactive”; for `CCOc1ccc2nc(N)sc2c1`, “inactive”; for `CCCCCCCCCCCCCCCCOP(=O)([O-])OCC[N+](C)(C)C`, “inactive”.
Same read-out and setting: for `CCCCNc1cc(C(=O)O)cc(S(N)(=O)=O)c1Oc1ccccc1` the value was “inactive”; for `FC(F)(F)C(F)(F)C(F)(F)C(F)(F)C(F)(F)C(F)(F)C(F)(F)C(F)(F)Br`, “inactive”.
As for `CCCN(CCC)C(=O)C(CCC(=O)O)NC(=O)c1ccccc1` (stereo not given), the Potency result is “inactive”.
The same measure, in the same setting: for `COc1cc(N)c(Cl)cc1C(=O)NC1CCN(Cc2ccccc2)CC1` the value was “inactive”; for `CCCCc1ccc2nc(NC(=O)OC)[nH]c2c1`, “inactive”.
Still for that read-out and setting: the same measure for `COc1cc(Cl)ccc1Cl`: “inactive”; for `OCc1c2ccccc2cc2ccccc12`: “inactive”; for `Cc1ccc(C)c(N)c1`: “inactive”.
Same read-out and setting: the same measure for `CC(C)Nc1nc(N)nc(Cl)n1`: “inactive”.
For the compound `C=CC1CO1` (stereo not given), the Potency result is “inactive”.
Take `COC(=O)c1ccc2cc(C(=O)OC)ccc2c1`: the activity change was 2.83% [at 15.8 µM, active compounds read high].
With `CC(C)C(=O)OC/C=C/c1ccccc1`, the Potency entry is “inactive”.
Still for that read-out and setting: the same measure for `Cc1cc2c(s1)Nc1ccccc1N=C2N1CCN(C)CC1`: “inactive”.
On the same count and under the same terms, for `CN1CCN(C2=Nc3ccccc3Oc3ccc(Cl)cc32)CC1` the value was “inactive”.
Regarding `CN1C(=O)CC(c2ccccc2)C1=O` (stereo not given), the Potency result is “inactive”.
On the same count and under the same terms, for `Cc1nc(-c2ccccn2)ncc1C(=O)Nn1cc(C)c2cc(F)ccc21` the value was “inactive”.
On the same count and under the same terms, for `CCC1(C)NC(=O)NC1=O` (stereo not given) the value was “inactive”.
The same measure, in the same setting: the same measure for `CC(C)S`: “inactive”; for `CC[C@H]1CC[C@H](NCc2cc3c(cc2OC)[C@H]2C[C@H]2C(=O)N3C)[C@H](c2ccccc2)N1`: “inactive”.
Turning to `O=C(O)CN(CCN(CC(=O)O)CC(=O)O)CCN(CC(=O)O)CC(=O)O`, the activity change was 12.4% [at 15.8 µM, active compounds read high].
Regarding `Oc1ccccc1C=NCc1ccccc1`, the Potency result was “inactive”.
Still for that read-out and setting: for `COc1nc(C)nc(NC(=O)NS(=O)(=O)c2ccccc2OCCCl)n1` the value was “inactive”; for `CC(=O)Oc1cc(C(C)C)c(OCCN(C)C)cc1C`, “inactive”; for `Cc1cc(NS(=O)(=O)c2ccc(N)cc2)nc(C)n1`, “inactive”.
`O=C(O)c1ccccc1Nc1cc(Cl)ccc1C(=O)O`: the activity change was -3.78% [at 15.8 µM, active compounds read high].
As to `CC(C)C(=O)OCC(C)(C)C(O)C(C)C` (stereo not given), the Potency result is “inactive”.
